MEX-5 binding = MEX-5 zinc finger RNA-binding disruptors – biochemical, C. elegans, fluorescence polarization, MLPCN library, primary screen | activity score (negative = inhibition of binding), % at 10 µM | MEX-5/FITC-TCR2 RNA binding; stronger effect = lower value | Zinc finger protein mex-5 (Caenorhabditis elegans), Q9XUB2 | 300,000 compounds, 0.38% hits;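 active means inhibition past about -25% in most replicates, and total fluorescence under double the plate's negative control median, limit read from the data; inconclusive means replicates evenly split on the limit, or fluorescence at least double controls; inactive means too little inhibition in most replicates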;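 further: 0% = DMSO and -100% = 5 µM competing unlabeled TCR2 RNA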
GLD-1 RNA inh = GLD-1/TGE RNA complex disruptors, primary screen, biochemical, fluorescence polarization | Female germline-specific tumor suppressor gld-1 (Caenorhabditis elegans), Q17339 | purified GLD-1 + fluorescein TGE RNA | inhibition, % at 5.96 µM | 320,000 compounds, 0.44% hits | AID 2280, 2010;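 active means percent inhibition above a per-plate cutoff, the plate mean of test compounds plus 3 SD, cut at about 30% in these data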;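 further: 0% = DMSO wells with GLD-1 and probe and 100% = wells lacking GLD-1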
Bcl-xL primary = inhibitors of human Bcl-xL, primary screen, biochemical, fluorescence polarization, HTS. GST-Bcl-xL / FITC-Bim BH3 peptide fluorescence polarization. inhibition, % at 10.9 µM. 320,000 compounds, 0.7% hits. AID 2129, 2009;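 active means inhibition above the mean of all tested compounds plus 3 SD, cutoff set per campaign, cut at about 30% in these data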;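 further: 0% = DMSO wells and 100% = unlabeled Bim-BH3 peptide competitor; inhibitors lower millipolarization by displacing the labeled peptide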
MCL1-BIM inh = inhibitors of MCL1 binding to BIM-BH3, primary screen, biochemical, fluorescence polarization | Induced myeloid leukemia cell differentiation protein Mcl-1 (Homo sapiens), Q07820 | GST-MCL1 / FITC-Bim-BH3 fluorescence polarization | inhibition, % at 10.9 µM | 320,000 compounds, 0.68% hits | AID 2057, 2009;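 active means inhibition above the mean inhibition of all tested compounds plus 3 SD, set per campaign, cut at about 40% in these data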;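 further: 0% = DMSO wells and 100% = unlabeled Bim-BH3 peptide control; higher means more loss of mP so more displacement of Bim peptide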
Target sequence (Q07820 whole entry, looked up): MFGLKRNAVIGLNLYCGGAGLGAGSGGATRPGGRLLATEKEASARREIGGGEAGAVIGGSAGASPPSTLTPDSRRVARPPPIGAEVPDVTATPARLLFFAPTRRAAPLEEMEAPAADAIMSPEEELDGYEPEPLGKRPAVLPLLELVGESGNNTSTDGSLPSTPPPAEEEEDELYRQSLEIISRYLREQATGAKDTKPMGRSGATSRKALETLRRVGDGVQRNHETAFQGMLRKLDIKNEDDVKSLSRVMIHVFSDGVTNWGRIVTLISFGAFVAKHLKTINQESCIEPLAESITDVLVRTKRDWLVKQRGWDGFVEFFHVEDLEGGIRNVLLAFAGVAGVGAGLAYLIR
EBV gp42 block = Epstein-Barr virus gp42 inhibitors, primary screen, biochemical, uHTS, fluorescence polarization; Glycoprotein 42 (Epstein-Barr virus (strain AG876)), Q1HVG2; Fluorescence polarization binding assay, mP read-out; inhibition, % (tested at 21.74 µM); 220,000 compounds, 0.42% hits; AID 1085, 2008; in the data active means inhibition above about 50%
Target sequence (Q1HVG2 whole entry, looked up): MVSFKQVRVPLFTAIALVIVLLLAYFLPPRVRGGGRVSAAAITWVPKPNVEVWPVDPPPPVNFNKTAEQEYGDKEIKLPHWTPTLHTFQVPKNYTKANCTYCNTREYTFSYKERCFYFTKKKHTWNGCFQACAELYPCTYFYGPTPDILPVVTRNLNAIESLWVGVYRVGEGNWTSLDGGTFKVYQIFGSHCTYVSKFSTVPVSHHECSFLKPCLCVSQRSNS
BCLXL inh confirm = Bcl-xL inhibitors blocking Bim BH3 binding, confirmation, counter-screen for MCL1 inhibitor project, biochemical, fluorescence polarization | shares compounds with MCL1-BIM inh | GST-Bcl-xL / FITC-Bim BH3 peptide FP binding | inhibition, % at 10.9 µM | 1,700 compounds, 54% hits;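 active means inhibition above a cutoff equal to the mean inhibition of all tested compounds plus 3 SD, cut at about 30% in these data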;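 further: 0% = DMSO wells and 100% = unlabeled Bim BH3 control peptide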
MCL1 inh confirm = inhibitors of MCL1 binding to BIM-BH3, confirmation, biochemical, fluorescence polarization, triplicate; shares compounds with MCL1-BIM inh; GST-MCL1 / FITC-Bim-BH3 fluorescence polarization; inhibition, % at 10.9 µM; 1,700 compounds, 61% hits;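 active means inhibition above the average of all tested compounds plus 3 SD, cut at about 40% in these data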;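 further: 0% = DMSO wells and 100% = unlabeled Bim-BH3 control peptide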
An asterisk follows results filed as active; ! = a repeat was not active. Shown are actives, neighbours in structure and some others; about 1.3% of the full set was active somewhere.

For Cc1ccc(S(=O)(=O)C(C#N)c2nc3ccccc3nc2N2CCCC2)cc1 (stereo unspecified) the results were MEX-5 binding -4, GLD-1 RNA inh 57*, Bcl-xL primary 83*, MCL1-BIM inh 75*, EBV gp42 block 91*, BCLXL inh confirm 64* and MCL1 inh confirm 63*.
Cc1cc(=O)oc2c(CN3CCC(C)CC3)c(O)c(Cl)cc12 was read as MEX-5 binding -40*, GLD-1 RNA inh 119*, Bcl-xL primary 105*, MCL1-BIM inh 142*, EBV gp42 block 72*, BCLXL inh confirm 80* and MCL1 inh confirm 113*.
Screening CN1CCCN(C(=O)Cc2c(Cl)cccc2Cl)c2nc3ccccc3nc21 returned MEX-5 binding 1, GLD-1 RNA inh 4, Bcl-xL primary 3, MCL1-BIM inh 8 and EBV gp42 block 16.
`Cc1cc(-n2c(=O)c(C#N)cc3c(=O)n4ccccc4nc32)no1` gave MEX-5 binding -15, GLD-1 RNA inh 17, Bcl-xL primary 43*, MCL1-BIM inh 56*, EBV gp42 block 35, BCLXL inh confirm 45* and MCL1 inh confirm 58*.
For CCCCOc1ccc(Cc2n[nH]c(=S)n2N)cc1 the results were MEX-5 binding 3, GLD-1 RNA inh 6, Bcl-xL primary -3, MCL1-BIM inh 5 and EBV gp42 block -15.
`CCCn1c(=O)c2ccccc2n2c(SCc3cc(=O)oc4ccc5ccccc5c34)nnc12` gave MEX-5 binding 0, GLD-1 RNA inh 31*, Bcl-xL primary 35*, MCL1-BIM inh 40*, EBV gp42 block -17, BCLXL inh confirm 18 and MCL1 inh confirm 27.
For CC(C)(C)c1ccc(S(=O)(=O)N2CCN(CC(=O)NC(=O)NC3CCCCC3)CC2)cc1 the results were MEX-5 binding 0, GLD-1 RNA inh -4, Bcl-xL primary 0 and MCL1-BIM inh 9.
`COCCCNC(=O)/C(C#N)=C/c1c(N2CCN(c3ccccc3)CC2)nc2c(C)cccn2c1=O` gave MEX-5 binding -5, GLD-1 RNA inh 23, Bcl-xL primary 91*, MCL1-BIM inh 99*, BCLXL inh confirm 37* and MCL1 inh confirm 41*.
For O=C(COC(=O)c1cnccn1)Nc1c(Cl)cc(Cl)cc1Cl the results were GLD-1 RNA inh 0, Bcl-xL primary 2 and MCL1-BIM inh -3.
For CC1CCN(CC(=O)Nc2ccc(Cl)cc2[N+](=O)[O-])CC1 the results were MEX-5 binding 1, GLD-1 RNA inh -13, Bcl-xL primary 9, MCL1-BIM inh 15 and EBV gp42 block -12.
For O=C(c1ccccc1)c1nn(-c2ccccc2)c(=O)cc1C(F)(F)F the results were MEX-5 binding 2, GLD-1 RNA inh -2, Bcl-xL primary 8, MCL1-BIM inh -3 and EBV gp42 block -2.
`CCc1ccc[n+](-c2[nH]c(=O)sc2/C=N/N=C(\[O-])CCn2c3ccccc3c3ccccc32)c1` gave MEX-5 binding -8, GLD-1 RNA inh 14, Bcl-xL primary 21, MCL1-BIM inh 32 and EBV gp42 block 27.
O=C1/C(=C2\C(=O)N(Cc3ccc(F)cc3)c3ccccc32)SC(=S)N1CCS(=O)(=O)O was read as MEX-5 binding -10, GLD-1 RNA inh -4, Bcl-xL primary 21, MCL1-BIM inh 43*, BCLXL inh confirm 23 and MCL1 inh confirm 39.
For CCCOc1ccc(/C(CC)=N/NC(=O)C2(C)CC2(Br)Br)cc1 (stereo unspecified) the results were MEX-5 binding -2, GLD-1 RNA inh 112*, Bcl-xL primary 97*, MCL1-BIM inh 112*, EBV gp42 block -20, BCLXL inh confirm 7 and MCL1 inh confirm 0.
Screening COc1ccc(Nc2nc3ccccc3nc2-n2nc(C)cc2C)cc1 returned MEX-5 binding -1, GLD-1 RNA inh 0, Bcl-xL primary -3, MCL1-BIM inh 0 and EBV gp42 block 1.
`O=C(Nc1ccc(C2SCCS2)cc1)c1ccccc1` gave MEX-5 binding 1, GLD-1 RNA inh 4, Bcl-xL primary 2, MCL1-BIM inh 4 and EBV gp42 block -20.
For Oc1ccc(N=C/C=C/c2ccc(Br)cc2)cc1-c1nc2ccccc2s1 the results were MEX-5 binding 3, GLD-1 RNA inh 20, Bcl-xL primary 46*, MCL1-BIM inh 48*, EBV gp42 block 1, BCLXL inh confirm 27 and MCL1 inh confirm 19.
For C=CCN1C(=O)C2(OCCO2)c2cc(C)ccc21 the results were MEX-5 binding 1, GLD-1 RNA inh 8, Bcl-xL primary 19, MCL1-BIM inh 40*, BCLXL inh confirm 4 and MCL1 inh confirm 1.
COc1ccccc1NS(=O)(=O)c1ccc(N/N=C/c2ccccc2OCC(=O)O)c([N+](=O)[O-])c1 was read as MEX-5 binding 2, GLD-1 RNA inh 94*, Bcl-xL primary 136*, MCL1-BIM inh 141*, EBV gp42 block 6, BCLXL inh confirm 184* and MCL1 inh confirm active.
CCCC1Nc2ccc(C(=O)O)cc2C2C=CCC12 (stereo unspecified) was read as MEX-5 binding -49*, GLD-1 RNA inh 23, Bcl-xL primary 49*, MCL1-BIM inh 87*, EBV gp42 block -2, BCLXL inh confirm 4 and MCL1 inh confirm 3.
N#Cc1ccc(COC(=O)c2cnc(Cl)c(Cl)c2)cc1 was read as MEX-5 binding 0, GLD-1 RNA inh 1, Bcl-xL primary 4 and MCL1-BIM inh 2.
For COCCn1c(C)c(C)c(S(=O)(=O)c2ccccc2)c1N the results were MEX-5 binding 2, GLD-1 RNA inh 29, Bcl-xL primary 68*, MCL1-BIM inh 72*, BCLXL inh confirm 44* and MCL1 inh confirm 62*.
`Cn1ncc(Cl)c1C(=O)Nc1ccc(CN2CCCCC2)cc1` gave MEX-5 binding 2, GLD-1 RNA inh 0, Bcl-xL primary 0 and MCL1-BIM inh 2.
For CCOC(=O)c1[nH]cnc1C(=O)Nc1ccccc1OC the results were MEX-5 binding -2, GLD-1 RNA inh -7, Bcl-xL primary 1, MCL1-BIM inh -4 and EBV gp42 block 2.
For Nc1cc2c(cc1[N+](=O)[O-])OCCO2 the results were MEX-5 binding 1, GLD-1 RNA inh -5, Bcl-xL primary -4, MCL1-BIM inh 1 and EBV gp42 block 21.
Screening COc1ccccc1CNC(=O)COC(=O)CCN=C1NS(=O)(=O)c2ccccc21 returned MEX-5 binding -3, GLD-1 RNA inh 4, Bcl-xL primary 3 and MCL1-BIM inh 0.

Compound activity deposited in PubChem BioAssay by several laboratories.
